Source: PubChem BioAssay (NCI)
Values joined by “and” are separate entries in the source; they are usually repeats but may differ in a detail not shown here. Identical values can stand only once. This is part of a sample that, as a whole, favours compounds with a hit. Of some 83,000 tested, about 20% had one in any assay.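 Compound tested at a single concentration for 48 hours in 96-well plates; a percent growth value below 10 was scored as active.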 Active and inactive are the calls of the source.

Key:
Experiment in all cases: NCI-60 one-dose screen, 48 h (100 = growth as untreated, 0 = no growth, -100 = all killed)
T-47D breast = tested on: T-47D breast
BT-549 breast = tested on: BT-549 breast
MDA-MB-435 melanoma = tested on: MDA-MB-435 melanoma
SW-620 colon = tested on: SW-620 colon
MCF7 breast = tested on: MCF7 breast
HCT-116 colon = tested on: HCT-116 colon
HCC-2998 colon = tested on: HCC-2998 colon
KM12 colon = tested on: KM12 colon
MDA-MB-468 breast = tested on: MDA-MB-468 breast

Measured: growth

CC1=C(C)C(=O)C(NCCN2CCOCC2)=C(Br)C1=O
active: T-47D breast; 10 µM unless noted -58.6% | MDA-MB-435 melanoma; 10 µM unless noted -87.5% | HCT-116 colon; 10 µM unless noted -75.5%
inactive: BT-549 breast; 10 µM unless noted 87.4% | SW-620 colon; 10 µM unless noted 32.7% | MCF7 breast; 10 µM unless noted 10.3% | HCC-2998 colon; 10 µM unless noted 101% | KM12 colon; 10 µM unless noted 94.2%

O=C(N/N=C/c1ccsc1)c1[nH]c2ccc(Br)cc2c1-c1ccccc1
active: T-47D breast; 10 µM unless noted -21.6% | BT-549 breast; 10 µM unless noted -86% | MDA-MB-435 melanoma; 10 µM unless noted -85.3% | SW-620 colon; 10 µM unless noted -68% | MCF7 breast; 10 µM unless noted -50.9% | HCT-116 colon; 10 µM unless noted -71% | HCC-2998 colon; 10 µM unless noted -59.4% | KM12 colon; 10 µM unless noted -49.3%

CN(C)c1nc(NCCNS(=O)(=O)c2ccc(C(=O)/C=C/c3ccc(F)cc3)cc2)nc(N2CCOCC2)n1
active: BT-549 breast; 10 µM unless noted -24.8% | MDA-MB-435 melanoma; 10 µM unless noted 3.15% | SW-620 colon; 10 µM unless noted -48.6% | HCT-116 colon; 10 µM unless noted -96% | HCC-2998 colon; 10 µM unless noted -96.5% | KM12 colon; 10 µM unless noted -42.5%
inactive: T-47D breast; 10 µM unless noted 35.4% | MCF7 breast; 10 µM unless noted 17.8%

O=C(CSc1nnc(-c2ccc(-c3nc4ccc(Cl)cc4[nH]3)cc2)o1)Nc1ccccc1
inactive: T-47D breast; 10 µM unless noted 93.3% | BT-549 breast; 10 µM unless noted 80% | MDA-MB-435 melanoma; 10 µM unless noted 17.5% | MCF7 breast; 10 µM unless noted 33.3% | HCC-2998 colon; 10 µM unless noted 98.9% | KM12 colon; 10 µM unless noted 34.1%
active: SW-620 colon; 10 µM unless noted 0.173% | HCT-116 colon; 10 µM unless noted 5.65%

NC1(c2ccc(-c3ccc4ncnc(NCc5ccccc5)c4c3)cn2)COC1
inactive: T-47D breast; 10 µM unless noted 108% and 107% | BT-549 breast; 10 µM unless noted 109% and 106% | MDA-MB-435 melanoma; 10 µM unless noted 106% and 107% | SW-620 colon; 10 µM unless noted 114% and 106% | MCF7 breast; 10 µM unless noted 102% and 99.5% | HCT-116 colon; 10 µM unless noted 109% and 116% | HCC-2998 colon; 10 µM unless noted 117% and 113% | KM12 colon; 10 µM unless noted 101% and 88.5%

CCCCCCCOc1ccc(S(=O)(=O)Nc2ccc(C)c(F)c2C(=O)O)cc1
inactive: T-47D breast; 10 µM unless noted 93.9% | BT-549 breast; 10 µM unless noted 103% | MDA-MB-435 melanoma; 10 µM unless noted 102% | SW-620 colon; 10 µM unless noted 100% | MCF7 breast; 10 µM unless noted 86.6% | HCT-116 colon; 10 µM unless noted 95.5% | HCC-2998 colon; 10 µM unless noted 117% | KM12 colon; 10 µM unless noted 97.1%

CC/C(=C(/c1ccc(O)cc1)c1ccc(OCCN(C)C(=O)CCOCCNC(=O)Cc2ccc3c(c2)CN([C@@H]2CCC(=O)NC2=O)C3=O)cc1)c1ccccc1
active: BT-549 breast; 1 µM -12.9% | BT-549 breast; 10 µM -25.9% | MDA-MB-468 breast; 1 µM -2.35% | MDA-MB-468 breast; 10 µM -18.2%
inactive: T-47D breast; 1 µM 20.9% | T-47D breast; 10 µM 25% | MDA-MB-435 melanoma; 1 µM 104% | MDA-MB-435 melanoma; 10 µM 85% | SW-620 colon; 1 µM 70.6% | SW-620 colon; 10 µM 36% | MCF7 breast; 1 µM 34.7% | MCF7 breast; 10 µM 31.5% | HCT-116 colon; 1 µM 100% | HCT-116 colon; 10 µM 92.4% | HCC-2998 colon; 1 µM 97.3% | HCC-2998 colon; 10 µM 78.3% | KM12 colon; 1 µM 95.3% | KM12 colon; 10 µM 66.7%

COc1cc2cc(C(=O)N3C[C@@H](CCl)c4c3cc(OC(=O)N(CCC(=O)N3CCN(C)CC3)C3CCCCC3)c3ccccc43)[nH]c2c(OC)c1OC
active: T-47D breast; 10 µM unless noted -43.1% | BT-549 breast; 10 µM unless noted -94.4% | MDA-MB-435 melanoma; 10 µM unless noted -90.8% | SW-620 colon; 10 µM unless noted -55% | MCF7 breast; 10 µM unless noted -59.6% | HCT-116 colon; 10 µM unless noted -88.1% | HCC-2998 colon; 10 µM unless noted -91% | KM12 colon; 10 µM unless noted -39.1%

O=C(c1ccc(O)cc1)C1[C@H](c2ccccc2Br)[C@@H](c2ccccc2)NC12C(=O)Nc1ccccc12 (some centres undefined)
active: HCC-2998 colon; 10 µM unless noted -7.94%
inactive: T-47D breast; 10 µM unless noted 51.1% | BT-549 breast; 10 µM unless noted 51.9% | MDA-MB-435 melanoma; 10 µM unless noted 12.3% | SW-620 colon; 10 µM unless noted 27.7% | MCF7 breast; 10 µM unless noted 10.7% | HCT-116 colon; 10 µM unless noted 55.2% | KM12 colon; 10 µM unless noted 15.4%

CCOC(=O)c1ccc(NC(=S)NC(=O)c2ccc(NC(=O)C(C)C)cc2OC)cc1
inactive: MDA-MB-435 melanoma; 10 µM unless noted 33.7% | SW-620 colon; 10 µM unless noted 62.6% | HCT-116 colon; 10 µM unless noted 23.6% | HCC-2998 colon; 10 µM unless noted 67.9% | KM12 colon; 10 µM unless noted 30.2%
active: T-47D breast; 10 µM unless noted -0.757% | BT-549 breast; 10 µM unless noted -5.7% | MCF7 breast; 10 µM unless noted 8.31%

O=C1CC(c2ccc(I)cc2)OC2C=Cc3ccccc3C12 (centres undefined)
inactive: T-47D breast; 10 µM unless noted 87.8% | BT-549 breast; 10 µM unless noted 108% | MDA-MB-435 melanoma; 10 µM unless noted 97.4% | SW-620 colon; 10 µM unless noted 103% | MCF7 breast; 10 µM unless noted 83.3% | HCT-116 colon; 10 µM unless noted 98.9% | HCC-2998 colon; 10 µM unless noted 117% | KM12 colon; 10 µM unless noted 92.9%

COc1ccc(-c2nc3ccc(-c4nnc(SCc5ccccc5)o4)cc3[nH]2)cc1OC
active: HCT-116 colon; 10 µM unless noted 8.42%
inactive: T-47D breast; 10 µM unless noted 32.4% | BT-549 breast; 10 µM unless noted 49.7% | MDA-MB-435 melanoma; 10 µM unless noted 40% | SW-620 colon; 10 µM unless noted 15.9% | MCF7 breast; 10 µM unless noted 21.7% | HCC-2998 colon; 10 µM unless noted 63.2% | KM12 colon; 10 µM unless noted 61.2%

CN1CCN(CCS(=O)(=O)Nc2cc(-c3ccc4ncnc(Nc5ccc(F)c(Cl)c5)c4c3)cnc2Cl)CC1
active: T-47D breast; 10 µM unless noted -6.97% | BT-549 breast; 10 µM unless noted -53% | MDA-MB-435 melanoma; 10 µM unless noted 0.425% | HCC-2998 colon; 10 µM unless noted -8.06%
inactive: SW-620 colon; 10 µM unless noted 36.2% | MCF7 breast; 10 µM unless noted 10.2% | HCT-116 colon; 10 µM unless noted 27.8% | KM12 colon; 10 µM unless noted 46.4%
